# A selection: hits, their analogues and other compounds. The true share with any hit is near 0.86%.
# AMA1 RON2 block – inhibitors of Plasmodium falciparum AMA1-RON2 interaction. AlphaScreen AMA1-biotinylated RON2 peptide binding. Potency, µM (doses to about 58.2 µM), without a hit: top-dose activity change, negative = inhibition, hits mostly inhibitors. 360,000 compounds, 0.2% hits;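 note: 0% = vehicle wells and -100% = peptide control; nearly all actives have a fitted effect of over 45% in size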
#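 AMA1 (3D7) with his tag at 25 nM final met compounds first, then biotinylated RON2 peptide at 25 nM; detection used donor plus acceptor beads, 10 µg/mL apiece, read by AlphaScreen after 30 min at room temperature.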
# AmpC detergent – AmpC beta-lactamase inhibition with detergent present; P00811; 370,000 compounds, 0.041% hits; AmpC hydrolysis of nitrocefin, absorbance 480 nm, 0.01% Triton; Potency, µM (titrated, usually from 114 µM), for the others: at the top dose activity change, negative = inhibition, usual class: inhibitors; AID 485294;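 note: 0% = no-compound wells and -100% = no-enzyme wells; nearly all actives have a fitted effect of over 25% in size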
# Target sequence (P00811 whole entry, looked up): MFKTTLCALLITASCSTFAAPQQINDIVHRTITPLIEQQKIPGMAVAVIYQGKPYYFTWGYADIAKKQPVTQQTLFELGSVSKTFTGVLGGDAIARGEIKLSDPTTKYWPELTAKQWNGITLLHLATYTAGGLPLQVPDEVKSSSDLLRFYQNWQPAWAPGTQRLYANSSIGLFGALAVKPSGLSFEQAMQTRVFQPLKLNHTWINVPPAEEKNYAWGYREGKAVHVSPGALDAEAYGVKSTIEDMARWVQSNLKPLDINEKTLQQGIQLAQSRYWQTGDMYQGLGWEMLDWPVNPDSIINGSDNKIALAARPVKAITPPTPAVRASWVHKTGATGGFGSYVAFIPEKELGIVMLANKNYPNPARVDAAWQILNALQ
#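 AmpC (5.3 nM in the dispensed reagent) in 20 mM phosphate pH 7.0 with 0.01% (detergent screen) or 0.0001% Triton X-100 was preincubated with compounds for 15 min at room temperature. Nitrocefin was then added from an 800 uM solution, and hydrolysis was followed at 480 nm.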
# AmpC no deterg – inhibitors of E. coli AmpC beta-lactamase without detergent | AmpC nitrocefin hydrolysis, absorbance 480 nm, 0.0001% Triton | 330,000 compounds, 0.52% hits | Potency, µM (series often up to 57.1 µM), inactives show at the highest dose activity change, negative = inhibition, hits mostly inhibitors;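 note: plate controls were no compound for no effect and no enzyme for full effect; nearly all actives have a fitted effect of over 20% in size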
#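 AmpC (5.3 nM in the dispensed reagent) in 20 mM phosphate pH 7.0 with 0.01% (detergent screen) or 0.0001% Triton X-100 was preincubated with compounds for 15 min at room temperature. Nitrocefin was then added from an 800 uM solution, and hydrolysis was followed at 480 nm.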
# NS1 function inh – blocks influenza NS1 protein function | Potency, µM (series often up to 46.1 µM), without a hit: at the top dose activity, positive = more growth | 270,000 compounds, 0.4% hits; calls by dose curve; note: actives are rising curves; nearly all actives have a fitted effect of over 50% in size
#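 Compounds were scored for reversing the slow growth caused by influenza A NS1 in S. cerevisiae, measured by optical density at 600 nm. Assay medium contained 2% galactose at pH 6.0; NS1-free yeast of the same strain were the positive control.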
# * marks the source's active call; other numbers are inactive results; u = inconclusive; x = not tested or not shown. Unless noted, calls come from the whole dose curve; as a rule, active = well fitted curve in the direction sought with a large enough effect; inconclusive = small, poorly fitted or top-dose-only effect, or another doubt; inactive = no such curve, though single readings can be large; an effect the other way counts as inactive or inconclusive. Potency is the fitted concentration of half-maximal effect.
SMILES,AMA1 RON2 block,AmpC detergent,AmpC no deterg,NS1 function inh
Cc1ccccc1NCC(=O)N/N=C/c1c(C)c(C(=O)c2ccc(Cl)cc2)n2ccccc12,7%,-15%,u,25%
Cc1sc(NC(=O)CN2C(=O)NC3(CCCC3)C2=O)nc1-c1ccc(F)cc1,17%,u,25µM*,x
OC(c1cccc(F)c1)c1ncc(-c2ccc(C(F)(F)F)cc2)[nH]1 (stereo not given),-7%,x,x,x
Cc1onc(-c2ccccc2Cl)c1C(=O)Nc1ccccc1,1%,2%,-11%,6%
COc1ccccc1CCNC(=O)Cc1c(C)c2cc3c(C)coc3cc2oc1=O,x,19%,x,x
CC(C)OCCCNC1=C(Cl)C(=O)c2ccccc2C1=O,20µM*,-1%,-1%,-6%
CCOC(=O)N1CCN(C(=O)CS(=O)(=O)c2cn(Cc3ccccc3Cl)c3ccccc23)CC1,7%,u,4µM*,7%
COc1cccc2cc(C(=O)CS(=O)(=O)c3ccc(C(C)(C)C)cc3)c(=O)oc12,-6%,-1%,18µM*,13%
Cc1nc(CS(=O)(=O)c2ccc(Cl)cc2)cc(Sc2ccc(Cl)cc2)n1,-1%,10%,4µM*,3%
CN1CCN(c2ccccc2NC(=O)COc2ccc(Cl)cc2)CC1,0%,6%,-5%,0%
CC(C)(C)CC(=O)NCC(c1ccc2c(c1)OCO2)N1CCOCC1 (stereo not given),x,4%,x,x
N#CC1=C(S)N(c2ccccc2)C(c2ccc(-c3ccc(Cl)c(Cl)c3)o2)NC1=O (stereo not given),23%,5%,10µM*,-33%
CCCCNC(=O)c1ccccc1C(=O)NCCCC,3%,0%,1.1µM*,2%
CC(=O)c1cccc(NC(=O)c2cnn(-c3cccc(C)c3)c2-n2cccc2)c1,x,0%,x,x
Cc1cc(C)nc(N/N=C/c2cn[nH]c2-c2ccc(F)cc2)n1,56%,0%,-35%,1%
Cc1ccc(C)n1-c1ccc(N(C)C)cc1,28µM*,2%,-16%,x
CSc1ccc(/C=C/C(=O)c2c(O)cc(C)oc2=O)cc1,84%,-11%,28µM*,u
CCOC(=O)/C=C/C(=O)Nc1ccc(S(=O)(=O)N2CCc3ccccc32)cc1,-1%,-11%,16µM*,-9%
COc1cccc(NC(=O)c2nc3nc(C)cc(C(F)F)n3n2)c1,5%,-10%,45µM*,-1%
CCCCn1c(C(C)NC(=O)COC)nc2ccccc21 (stereo not given),-2%,0%,-10%,0%
Cc1cc(NC(=O)CSc2sc3c(O)cc(=O)[nH]c3c2C#N)ccc1Br,-5%,7%,14µM*,u
O=C(N/N=C/c1ccc(O)cc1O)c1ccc(CN2C(=O)c3cccc4cccc2c34)cc1,54%,1%,7.1µM*,3%
O=C(CNC(=O)c1cccc(Br)c1)N/N=C/c1cc(Br)cc(Br)c1O,42%,5%,11µM*,x
CC(C)Oc1ccc(C(=O)N(Cc2ccc(N(C)C)cc2)Cc2ccco2)cc1,x,18%,x,x
COC(=O)c1ccc(NC(=O)CNc2ccccc2)cc1,27%,7%,-29%,-36%
SMILES,AMA1 RON2 block,AmpC detergent,AmpC no deterg,NS1 function inh
O=C(Nc1ccc(-c2csc(Nc3ccc(Cl)cc3)n2)cc1)c1cccc(C(F)(F)F)c1,-13%,-9%,u,11%
O=C(Nc1ccc(F)cc1)C1C2CCC3C(CCC21)C3(Cl)Cl (stereo not given),2%,3%,14µM*,-11%
O=C(Oc1ccc(OC(=O)c2ccncc2)cc1)c1ccncc1,-1%,x,x,-15%
CCCCn1c(CNC(=O)CCC)nc2ccccc21,-4%,-12%,7.1µM*,-7%
FC(F)(F)c1nc2ccccc2n2c(-c3ccc(Cl)cc3)nnc12,6%,u,-7%,6%
COc1cc(C(=O)NCC(c2cccs2)N2CCOCC2)ccc1OCc1ccc(Cl)cc1 (stereo not given),-9%,x,x,x
COc1ccccc1-c1c(C)nn2c(C)cc(C)nc12,1%,u,10µM*,-5%
Cc1cccc(C)c1NC(=O)c1ccc2c(c1)N(Cc1cccc(Cl)c1)C(=O)c1ccccc1S2=O (stereo not given),x,6%,x,x
CCOc1cc(NCc2ccccc2)c2ncn(C(C)C)c2c1,25µM*,x,92%,x
